Compounds with a hit are over-represented: about 0.36% of the library has one in this group of screens.
AID504770 = growth inhibitors of E. coli YBA685 in a screen for V. cholerae RctB (chromosome II replication) inhibitors; E. coli YBA685 rctB-dependent plasmid, OD600 growth, 3 h; active compounds read low; z-score (concentration not given with the values); 0.27% of 130,000 active; AID 504770; in the data active = z-score below about -2, passing the limit was not always enough
CapD inh = inhibitors of Bacillus anthracis CapD enzyme; purified CapD enzyme, fluorescence intensity read-out; active compounds read low; z-score (test concentration not listed); AID 492967; 0.23% of 140,000 active; in the data active = z-score mostly below about -2.9, no sharp cut-off; inactive = mostly above about -1.9
Large screens that a line does not name were inactive; ! = repeats disagree.

COC(=O)C(Cc1cn(C(c2ccccc2)(c2ccccc2)c2ccccc2)cn1)NC(=O)OCCn1nc(-c2ccccc2)cc1-c1ccccc1 (configuration not stated)	none (no result: AID504770)
COc1ccc(C(=O)NCCn2cc(SCC(=O)N3CCCCC3)c3ccccc32)cc1	none
CC1CN(c2cc(=O)n(-c3ccc(Cl)cc3)c(=O)[nH]2)CC(C)O1 (configuration not stated)	CapD inh -4.1
CCCOc1ccc(-c2nc(NCCN)c3ccccc3n2)cc1	AID504770 -3
CCOc1ccc2nc(SC3CC(=O)N(c4ccc(OC)cc4)C3=O)nc(C)c2c1 (configuration not stated)	none (no result: AID504770)
COc1cccc(C(=O)c2sc(NC(C)C)nc2N)c1	CapD inh -4.3
O=C(O)c1cc(=O)[nH]c2ccc(S(=O)(=O)N3CCOCC3)cc12	none (no result: CapD inh)
CNc1ccccc1C(=O)OCC(=O)c1ccc(F)cc1	none (no result: CapD inh)
Cc1ccc(Nc2nc(N)nc(CSc3cc(C)c4ccccc4n3)n2)cc1	none (no result: CapD inh)
CCOC(=O)c1c(C)cc(C)[nH]c1=O	none
C=CCNC(=O)CCN1c2ccccc2Sc2ccccc21	none (no result: CapD inh)
O=C(N[C@@H](CO)[C@H](O)c1ccc([N+](=O)[O-])cc1)C(Cl)Cl	AID504770 -2.7 (no result: CapD inh)
COc1ccc(N(C(C)=O)S(=O)(=O)c2ccc(C)cc2)cc1	none
O=C(/C=C/c1cccs1)OCC(=O)c1cc2ccccc2o1	none (no result: CapD inh)
O=C(CCN1C(=O)/C(=C\c2ccco2)SC1=S)N1CCCC1	none (no result: CapD inh)
O=C(Nc1c[nH]c(=O)[nH]c1=O)NC1CCCC1	none
COc1ccc(CNC(=O)CSC(C)(C)C)cc1OC	AID504770 -4.6 (no result: CapD inh)
Cc1cc2c(n1-c1ccc(C(=O)N3CCN(c4ccccc4)CC3)cc1)CCCCC2	none
S=C(S)N1CCCC1	AID504770 -3.5 (no result: CapD inh)
CCn1cc(C(=O)O)c(=O)c2cc(F)c(N3CCN(C(=O)c4ccccc4F)CC3)cc21	AID504770 -3.8 (no result: CapD inh)
O=C(NNC(=O)c1cc(-c2ccccc2)nc2ccccc12)OCc1ccc(/C=C/c2ccccc2)cc1	none (no result: AID504770)
O=C(Nc1cccc(C(=O)c2ccccc2)c1)c1ccc([N+](=O)[O-])cc1	none (no result: AID504770)
CCN(CC)C(=O)CSc1nc2ccc(N3CCOCC3)cc2c(=O)n1Cc1ccc2c(c1)OCO2	none
C[C@H]1COc2c(N3CCN(C)CC3)c(F)cc3c(=O)c(C(=O)O)cn1c23	AID504770 -4.4 (no result: CapD inh)
CC(C)(C)NC(=O)N1CCC(C(=O)c2ccccc2)CC1	none
CC1(C)Cc2c(c(=S)nc(-c3ccccc3)n2CCO)CO1	CapD inh -5.1
CCC(=O)N1CCN=C1SC	none
N#Cc1ccc(Oc2ccccc2)cc1C#N	none
c1ccc(-c2cnc3nonc3n2)cc1	AID504770 -3
Cc1cc(C(=O)CSc2nc3ccccc3c(=O)[nH]2)c(C)n1-c1ccc2c(c1)OCO2	none (no result: CapD inh)
CC(C)(C)c1ccc(O)c(NC(=O)OCCc2ccccc2F)c1	none (no result: AID504770)
N#CC1=C(N)C(C#N)=c2s/c(=C/c3cccc(F)c3)c(=O)n2C1c1cccc(F)c1 (configuration not stated)	none
Cc1ccc(S(=O)(=O)N2CCN(C/C=C/c3ccccc3)CC2)c(C)c1C	none
COc1ccc(N2C(=O)C(O)=CC2(OC)c2ccccc2)cc1 (configuration not stated)	CapD inh -4.5
NC(=O)N/N=C/c1ccc(/C=N/NC(N)=O)cc1	none
Fc1ccc(CNC2CCCC2)cc1	none (no result: CapD inh)
Cc1c(C(=O)O)sc2nc(C(F)(F)F)nn12	none
Cc1ccc(C2OC3(C(=O)c4ccccc4C3=O)C3C(=O)N(c4ccc(F)cc4)C(=O)C23)cc1 (configuration not stated)	none (no result: AID504770)
CC(C)(C)OC(=O)N1CCCN(S(=O)(=O)c2cc(Cl)ccc2Cl)CC1	none
COC(=O)C(C)(Cc1ccccc1)NC(=O)Cc1nc(-c2ccccc2)oc1C (configuration not stated)	none (no result: AID504770)
N#Cc1ccccc1OCC(=O)C12CC3CC(CC(C3)C1)C2	none (no result: CapD inh)
O=C(NCc1ccc(S(=O)(=O)N2CCOCC2)s1)c1ccc(Cl)cc1	none
CCn1cc(C(=O)NN)c(=O)c2cc(F)c(N3CCCC3)cc21	none
COc1ccc(-n2c(SCc3nc4ccccc4s3)nc3ccccc32)cc1	none (no result: CapD inh)
CCn1cc(C(=O)NCC(C)C)c(=O)c2cc(F)c(N3CCN(C(=O)c4ccco4)CC3)cc21	none (no result: CapD inh)
O=C(c1ccc2c(c1)ncn2-c1ccc(OCc2ccccc2)cc1)N1CCC2(CC1)OCCO2	none (no result: AID504770)
Cc1cc(C)n(-c2ccc(N=NC3=C(O)CCCC3=O)cc2)n1	CapD inh -4.4
CNc1ccccc1C(=O)OCC(=O)c1ccccc1	AID504770 -3.2
CCOC(=O)c1sc(NC(=O)c2cccc(OC)c2)nc1-c1ccccc1	none
O=c1c2ccccc2c2nc3c(=O)c4ccccc4c3nc12	none (no result: CapD inh)
COc1ccc(N(C(C)=O)S(=O)(=O)c2ccc(F)cc2)cc1	CapD inh -7.3
O=c1[nH]c(-c2cccnc2)nc2ccccc12	none
CCOC(=O)c1sc2nc(C(F)(F)F)nn2c1C	AID504770 -2.5
NC(=O)c1ccsc1NC(=O)Cc1ccc(S(=O)(=O)N2CCOCC2)s1	AID504770 -5.4 (no result: CapD inh)
COC(=O)C(C(=O)OC)c1nc2ccccc2nc1Cl	none (no result: CapD inh)
O=C(O)c1c(F)cccc1I	CapD inh -2.9
NC(=O)N/N=C/c1ccc([N+](=O)[O-])o1	AID504770 -3.5
Cn1c(=O)n(C)c2cc(S(=O)(=O)N(Cc3ccccc3)C(=O)c3ccncc3)ccc21	CapD inh -7.6
O=C(O)CC/C(=N\Nc1ccc([N+](=O)[O-])cc1)c1ccccc1	CapD inh -3.6 (no result: AID504770)
OCCCNCc1ccccc1Cl	none (no result: CapD inh)
C=CCN1C(=O)CS/C1=C(\C#N)S(=O)(=O)c1ccc(C)cc1	AID504770 -2.9
Nc1nonc1-n1nnc(C(=O)N/N=C/c2c(Br)sc3ccccc23)c1-c1ccccc1	none (no result: AID504770)
CCn1cc(C(=O)O)c(=O)c2cnc(N3CCN(C(=S)NC)CC3)nc21	none
Cc1ccc(C23CC4CC(CC(C(=O)NCc5ccccc5)(C4)C2)C3)cc1	none (no result: AID504770)
O=C1NC(=O)C(C2SC(=O)NC2=O)S1 (configuration not stated)	none (no result: CapD inh)
Cn1c(=O)c(=O)n(C)c2cc(S(=O)(=O)CCC(=O)NCc3ccccc3)ccc21	none
CCOC(=O)c1c(C)cc(C)[nH]c1=S	CapD inh -4.8
CC1CCCN(C(=O)c2cc(-c3ccccc3)n[nH]2)C1 (configuration not stated)	none
Cn1sc(=O)c2ccc(S(=O)(=O)NCCc3ccncc3)cc21	AID504770 -2.5
CC(=O)N1CCN(C(=O)c2ccc(-n3c(C)ccc3C)cc2)CC1	none (no result: CapD inh)
CCN1CCN(C2=NC(=O)/C(=C\c3ccc(OC)cc3)S2)CC1	none (no result: AID504770)
CC(C)(C)c1[nH]oc(=O)c1N=O	AID504770 -7.3
NC(=S)N1CCCC1	none (no result: CapD inh)
CCOc1cc2c(cc1OCC)C1C(C(=O)NCCOC)c3ccccc3C(=O)N1CC2 (configuration not stated)	none
COc1ccc(N2C(=O)CC(Sc3nc4ccccc4c(=O)n3CCO)C2=O)cc1 (configuration not stated)	AID504770 -2.1 (no result: CapD inh)
CCCCC(=O)Nc1cc(OC)c(OC)cc1C(=O)O	none
c1ccc(C2CC(c3cccs3)=Nc3nc4ccccc4n32)cc1 (configuration not stated)	none (no result: CapD inh)
COc1ccccc1C1CCN(C(=O)OCCn2nc(-c3ccccc3)cc2-c2ccccc2)CC1	none (no result: AID504770)
COc1cc(OC)c(NC(=O)CSc2nc3[nH]ncc3c(=O)n2-c2ccc(Cl)cc2Cl)cc1Cl	none (no result: AID504770)
COc1ccc(C2C3=C(CCCC3=O)OC3=C2C(=O)CCC3)c(OC)c1	none (no result: AID504770)
CC(=O)NCc1ccc(C(=O)CSc2nnc(-c3ccoc3C)n2C)s1	none (no result: CapD inh)
c1ccc(C2=NNC(c3nc4ccccc4[nH]3)C2)cc1 (configuration not stated)	none (no result: CapD inh)
CN(C)CCOC(=O)c1ccc2[nH]c3c(c2c1)CSCC3	none
COC(=O)C1(C)Cc2ccc(Br)cc2C(=O)O1 (configuration not stated)	none (no result: CapD inh)
COc1ccc(OC)c(N=c2ssc3c2-c2ccc(C)cc2NC3(C)C)c1	none (no result: AID504770)

Screens: PubChem, ICCB-Longwood Screening Facility, Harvard Medical School
